Source: PubChem (several laboratories)
TNAP act mid DEA: human TNAP activation, intermediate phosphate acceptor. purified TNAP, CDP-star luminescence, 100 mM DEA, 30 min; stronger effect = higher value; scale: 0 levamisole-inhibited, 1 vehicle-only enzyme. 64,000 tested, under 10 active. AID 813. activation factor at 20 µM. P05186;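 active means activation factor of at least 2 at 20 µM, relative to controls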
LYP inh 2: blocks human PTPN22 phosphatase activity | Q9Y2R2 | recombinant LYP catalytic domain, DiFMUP fluorescence | inhibition, % at 2 µM | actives 0.21% (n = 96,000) | AID 640;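 active means inhibition at 2 µM at or above a set limit, the screen mean plus 3 SD, cut at about 24% in these data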;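 further: 0% = DMSO with enzyme and 100% = enzyme fully blocked by orthovanadate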
PLAP activator: activators of human placental alkaline phosphatase. P05187. purified PLAP enzyme, luminescent substrate read-out; stronger effect = higher value. activation fold at 20 µM. actives 1.2% (n = 96,000). AID 696; in the data active means activation fold above about 2
Target sequence (P05187 whole entry, looked up): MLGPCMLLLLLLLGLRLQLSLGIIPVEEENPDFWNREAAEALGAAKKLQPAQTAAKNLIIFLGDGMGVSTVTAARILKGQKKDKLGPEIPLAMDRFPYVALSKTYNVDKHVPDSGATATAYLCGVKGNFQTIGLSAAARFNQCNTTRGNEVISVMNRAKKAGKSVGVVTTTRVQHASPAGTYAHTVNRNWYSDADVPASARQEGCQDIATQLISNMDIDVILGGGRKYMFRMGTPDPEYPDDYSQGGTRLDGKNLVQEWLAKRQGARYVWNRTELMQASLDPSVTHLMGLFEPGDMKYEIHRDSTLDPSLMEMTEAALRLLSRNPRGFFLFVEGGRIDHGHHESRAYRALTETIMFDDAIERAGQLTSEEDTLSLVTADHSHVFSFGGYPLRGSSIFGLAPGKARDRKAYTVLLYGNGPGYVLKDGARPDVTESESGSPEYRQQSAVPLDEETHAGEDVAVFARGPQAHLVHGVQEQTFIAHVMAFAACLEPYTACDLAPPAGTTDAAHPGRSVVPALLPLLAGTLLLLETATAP
PTPN22 act: activators of human LYP (PTPN22) phosphatase; Q9Y2R2; recombinant LYP, DiFMUP fluorescence; 0 = plate median, 100 = signal doubled; actives 0.11% (n = 96,000); activation, % at 2 µM;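 active means activation at 2 µM above a set limit, the mean plus 5 SD, cut at about 37% in these data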
MT1-MMP txn act: MT1-MMP promoter transcription activation; AID 750; HT1080 MT1-MMP promoter luciferase reporter, luminescence, overnight; stronger effect = higher value; activation factor at 10 µM; actives 0.16% (n = 86,000);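 active means activation factor of at least 2 for MT1-MMP transcription at 10 µM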
* marks the source's active call; other numbers are inactive results; nt = not tested or not shown. Rows were chosen to be rich in hits. Some 1.6% of all compounds tested hit in one or more screens of this group.

SMILES	TNAP act mid DEA	LYP inh 2	PLAP activator	PTPN22 act	MT1-MMP txn act
O=C(N/N=C/c1ccncc1)c1cc([N+](=O)[O-])cc([N+](=O)[O-])c1O	nt	46*	1	-44	nt
COc1ccc(CNc2nc3ccccc3n2Cc2ccccc2)cc1OC	nt	5	1.4	-3	nt
Cc1ccn2cc(CNC(=O)c3cccs3)nc2c1	nt	-5	1	4	nt
Cn1c(=O)c2c(nc(Br)n2CCCc2ccccc2)n(C)c1=O	0.9	7	1	-9	1
CC(C)CCNC(=O)CN(C(=O)Cn1nnc(-c2ccccc2F)n1)c1cccc2c1CCCC2	nt	14	2.6*	-13	nt
COc1cc(OC)c(C2N(c3ccccn3)C(=O)C3CCCN32)cc1OC (stereo not drawn)	1	3	1.2	-5	1.1
COc1ccc2[nH]c(=S)[nH]c2c1	1	-8	2.6*	5	1
COc1ccccc1N(C(C)=O)c1nc(C)cc(C)c1C#N	nt	-6	nt	-1	1.3
CCCCN(CC)CCNC(=O)C1c2cc(OC)c(OC)cc2C(=O)N2CCc3ccccc3C12 (stereo not drawn)	1.2	5	2*	-7	1.1
COc1ccc(-c2nn(-c3ccccc3)cc2C(=O)NCCCn2ccnc2)cc1	1.1	6	2.6*	-7	1
COc1cccc(C(=O)Oc2c(CN3CCOCC3)cc(Cl)c3cccnc23)c1	nt	3	2.6*	-1	0.9
c1ccc(CNc2ncnc3nc[nH]c23)cc1	nt	5	2*	-5	1.1
CCOc1ccc(-c2nc(=S)[nH][nH]2)cc1	0.9	2	1.2	-4	1
CCOC(=O)c1cnn(-c2nc(-c3ccccc3)cs2)c1C(F)(F)F	nt	8	0.9	-6	nt
O=C(Cn1c2ccccc2c(=O)c2ccccc21)N/N=C/c1cc([N+](=O)[O-])ccc1N1CCCCCC1	nt	28*	1	-25	nt
COc1ccc2nc(NC(=O)CN(C)S(=O)(=O)c3cccs3)sc2c1	nt	-11	1.2	8	nt
COC(=O)c1[nH]c2ccc(C)cc2c1NS(=O)(=O)c1ccc(F)c(C)c1	0.8	6	1	-8	1
COc1ccc(C(=O)c2cn[nH]c2-c2cc(Cl)ccc2O)cc1	1	-6	2.2*	4	1
COC(=O)[C@@]1(Cc2ccccc2)[C@H]2c3cc(C(=O)N(C)C)n(Cc4ccccc4)c3C[C@H]2CN1C(=O)c1ccccc1	nt	nt	nt	nt	1.2
O=C(CSc1nnc(-c2ccc(Cl)cc2Cl)n1C1CCCCC1)N1CCCC1	nt	-1	2*	2	1.1
COc1ccc(C2c3c(-c4ccccc4O)n[nH]c3C(=O)N2CCc2ccc(OC)c(OC)c2)cc1 (stereo not drawn)	0.8	4	2.8*	-7	1
CSCC[C@H](NC(=O)CCNC(C)=O)c1nc2ccccc2[nH]1	nt	-4	0.9	7	1
CCCN(CCC)CC(=O)Nc1cccc2c1OCO2	nt	10	1	-9	1.3
O=C(C1CCCO1)N1CCN(Cc2c(O)ccc3ccccc23)CC1 (stereo not drawn)	nt	4	2.4*	-1	nt
O=C(Nc1ccc(N2CCOCC2)c(Cl)c1)c1cc2ccccc2o1	nt	7	nt	-8	2.1*
SMILES	TNAP act mid DEA	LYP inh 2	PLAP activator	PTPN22 act	MT1-MMP txn act
COc1ccc(C2CC(c3cccs3)=Nc3ccccc3S2)cc1 (stereo not drawn)	nt	-9	nt	6	2.1*
COc1ccc(-c2[nH]ncc2-c2cnc(C)s2)c(O)c1	1.2	-1	2.9*	-2	1.2
CCOC(=O)CNC(=O)CSc1nc2nc(C)c(Br)cc2[nH]1	0.9	-6	2.3*	4	1.1
CCOC(=O)C1=C(C)C(c2ccccc2OC)NC(=S)N1 (stereo not drawn)	nt	-4	1.1	7	nt
COC(=O)[C@@]1(Cc2ccc(F)cc2)[C@H]2c3cc(C(=O)N4CCCC4)n(Cc4c(CO)[nH]cc(C)c4=O)c3C[C@H]2CN1C(=O)c1ccccc1	nt	nt	nt	nt	1.2
Fc1ccccc1Cn1nnc(-c2ccc3c(c2)OCO3)n1	nt	2	0.9	-1	1.4
C=C(C)COc1ccc(-c2[nH]ncc2Oc2ccccc2OCC)c(O)c1	1	2	1.8	-3	1.2
COC(=O)C1=C(CCc2ccccc2)NC(=O)NC1c1ccc(Br)cc1 (stereo not drawn)	nt	nt	nt	nt	1.1
CCC1=C2CC[C@H]3C(=O)N(C)C(=O)[C@H]3[C@H]2[C@@]2(Cc3ccccc3)C(=NCC3CC3)OC(=O)N2C1=O	nt	nt	nt	nt	1.3
COc1ccccc1C1C(C#N)=C(N)Oc2cc(C)n(CCCn3ccnc3)c(=O)c21 (stereo not drawn)	0.9	-16	2*	13	1
CCc1nnc(NC(=O)CN2CCN(c3nc(-c4ccccc4)cs3)CC2)s1	0.9	-3	2.1*	4	1
CCCCN(Cc1ccccc1)c1ncnc2nc[nH]c12	1.2	nt	2.1*	nt	1.5
C[C@@H](C(=O)Nc1ccc2ccccc2c1)[C@@H]1C[C@@]1(C)[C@@H](NC(=O)c1ccncc1Cl)c1ccccc1	nt	nt	nt	nt	1.2
Cn1c(CNC2CCCCC2)c(C#N)c2ccccc21	nt	-19	0.9	22	1.3
O=C1OC(C(=O)O)Cc2ccccc21 (stereo not drawn)	nt	-4	nt	2	1.2
O=C(CSc1nc2ccccc2c(=O)[nH]1)N1CCOCC1	1	nt	1	nt	1.2
CCOC(=O)c1ccccc1-n1c(C)cc(C2N=C(N)Nc3nc4ccccc4n32)c1C (stereo not drawn)	nt	-5	2.5*	7	nt
CCOc1ccc(C2C(C#N)=C(N)SC(N)=C2C#N)cc1OC	0.9	nt	1.9	nt	1.2
Cc1ccc2oc(-c3ccccc3)nc2c1	nt	6	0.9	-4	nt
COc1ccc(O)c(-c2cn[nH]c2-c2cccs2)c1	0.9	5	1.4	-2	1.2
Cc1ccc(NC(=O)N2CCN(Cc3ccc4c(c3)OCO4)CC2)cc1	nt	3	2*	1	1.1
CCOC(=O)C1=C(C)N(CCCC(=O)NCCn2c(-c3ccccc3)cc(C(=O)OC)c2C)C(=O)NC1c1ccc([N+](=O)[O-])cc1 (stereo not drawn)	nt	nt	nt	nt	1.2
Cn1nnnc1SCC(=O)Nc1cc(C(=O)O)cc(C(=O)O)c1	nt	-3	0.8	5	nt
CCCCN(CC)CCCNC(=O)C1c2ccccc2C(=O)N(C)C1c1cn(C)c2ccccc12 (stereo not drawn)	nt	-1	2*	4	0.9
